Active and inactive are the calls of the source. Rule for the calls: active = hit-call score of the fitted dose curve at least 0.9, where 1 is the maximum; inactive = score below 0.9.

Common to all, as to settings: mRNA level, 48 h; actives raise or lower the signal
Read-out in assay [1]: Cytochrome P450 4A22 (Homo sapiens) (UniProt Q5TCH4)
In words: LTEA_HepaRG_CYP4A22: Life Technologies and Expression Analysis (LTEA) Assay for Cytochrome P450 4A22 (CYP4A22) using HepaRG (AID 2283495). The gist of the method: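 HepaRG, 48 h post-plating -> serum-free induction medium; dosed 48 h, duplicate, 8 conc. (100 uM top, half-log), 0.5% DMSO. Readout: CYP4A22 mRNA by qRT-PCR, ACTB/GAPDH/POLR2A normalization; gain/loss fit relative to DMSO.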

Read-out in assay [2]: Cytochrome P450 7A1 (Homo sapiens) (UniProt P22680)
In words: LTEA_HepaRG_CYP7A1: Life Technologies and Expression Analysis (LTEA) Assay for Cytochrome P450 7A1 (CYP7A1) using HepaRG (AID 2283496). In outline:
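Using 0.5% DMSO as vehicle and baseline, chemicals were tested in duplicate over an 8-point range from 100 uM on HepaRG cells for 48 h; qRT-PCR signals were normalised to ACTB, GAPDH and POLR2A.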

Read-out in assay [3]: Glutathione S-Transferase (GSTA2), GSTA2 (gene 2939)
As to the kind of experiment: LTEA_HepaRG_GSTA2: Life Technologies and Expression Analysis (LTEA) Assay for Glutathione S-Transferase (GSTA2) using HepaRG (AID 2283497). In outline:
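qRT-PCR readout of GSTA2 transcript, normalized to three housekeeping genes, fitted bidirectionally against 0.5% DMSO baseline. Differentiated HepaRG cells received compound for 48 h at 8 concentrations (top 100 uM, half-log steps).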

Read-out in assay [4]: growth arrest and DNA damage 45 (GADD45G), GADD45G (gene 10912)
In words: LTEA_HepaRG_GADD45G: Life Technologies and Expression Analysis (LTEA) Assay for growth arrest and DNA damage 45 (GADD45G) using HepaRG (AID 2283499). The gist of the method: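 HepaRG, 48 h exposure, top 100 uM, half-log 8-point series, 0.5% DMSO vehicle, duplicates. Readout: GADD45G transcript by qRT-PCR (Fluidigm array), housekeeping-normalised (ACTB/GAPDH/POLR2A). Bidirectional curve fit vs DMSO baseline.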

Read-out in assay [5]: Glutamate-cysteine ligase regulatory (GCLM), GCLM (gene 2730)
As to the kind of experiment: LTEA_HepaRG_GCLM: Life Technologies and Expression Analysis (LTEA) Assay for Glutamate-cysteine ligase regulatory (GCLM) using HepaRG (AID 2283500). The gist of the method: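 HepaRG, 48 h dosing, 100 uM top, half-log x8, 0.5% DMSO vehicle. Readout: GCLM mRNA by TaqMan qRT-PCR, housekeeping-normalized (ACTB/GAPDH/POLR2A). Curves fit bidirectionally vs DMSO baseline.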

Read-out in assay [6]: Heat shock 70 kDa protein 1 (HSPA1A), gene 3303
As to the kind of experiment: LTEA_HepaRG_HSPA1A: Life Technologies and Expression Analysis (LTEA) Assay for Heat shock 70 kDa protein 1 (HSPA1A) using HepaRG (AID 2283502). The gist of the method:
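HepaRG, 48 h exposure, 8-pt half-log CRC from 100 uM in 0.5% DMSO, duplicates. Readout: TaqMan qRT-PCR of HSPA1A mRNA, housekeeping-normalized (ACTB/GAPDH/POLR2A). Bidirectional fit vs 0.5% DMSO baseline.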

Read-out in assay [7]: Hypoxia-inducible factor 1-alpha (Homo sapiens) (UniProt Q16665)
In words: LTEA_HepaRG_HIF1A: Life Technologies and Expression Analysis (LTEA) Assay for Hypoxia-inducible factor 1 (HIF1A) Trancription factor using HepaRG (AID 2283503). The gist of the method:
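Gain- or loss-of-signal HIF1A mRNA changes are fitted against a DMSO baseline. HepaRG cultures receive eight concentrations, highest 100 uM, for 48 h in serum-free induction medium with 0.5% DMSO.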

Read-out in assay [8]: 3-Hydroxy-3-Methylglutaryl-CoA Synthase 2 (HMGCS2), HMGCS2 (gene 3158)
In words: LTEA_HepaRG_HMGCS2: Life Technologies and Expression Analysis (LTEA) Assay for 3-Hydroxy-3-Methylglutaryl-CoA Synthase 2 (HMGCS2) using HepaRG (AID 2283504). The gist of the method:
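qRT-PCR read-out of HMGCS2 transcript, normalised to three housekeeping genes, in HepaRG cells after 48 h chemical exposure. Eight-point curves from 100 uM, half-log dilutions, 0.5% DMSO vehicle; gain or loss fitted relative to DMSO baseline.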

Read-out in another assay: HGF (gene 3082)
As to the kind of experiment: LTEA_HepaRG_HGF: Life Technologies and Expression Analysis (LTEA) Assay for Hepatocyte Growth Facto (HGF) using HepaRG (AID 2283505). In outline: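 HepaRG, 48 h dosing, 8-pt half-log series from 100 uM in 0.5% DMSO, duplicates. Readout: TaqMan qRT-PCR of HGF mRNA, housekeeping-normalized; bidirectional curve fit vs DMSO baseline.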

Read-out in assay [9]: Insulin Like Growth Factor 1 (IGF1), IGF1 (gene 3479)
In words: LTEA_HepaRG_IGF1: Life Technologies and Expression Analysis (LTEA) Assay for Insulin Like Growth Factor 1 (IGF1) using HepaRG (AID 2283506). In outline:
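qRT-PCR readout of IGF1 mRNA, normalized to three housekeeping genes, after 48 h chemical exposure of HepaRG cells. Concentrations: 8-point half-log series, top 100 uM, 0.5% DMSO vehicle. Gain or loss fitted against DMSO baseline.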

Read-out in assay [10]: Intercellular Adhesion Molecule 1 (ICAM1), ICAM1 (gene 3383)
In words: LTEA_HepaRG_ICAM1: Life Technologies and Expression Analysis (LTEA) Assay for Intercellular Adhesion Molecule 1 (ICAM1) using HepaRG (AID 2283507). The gist of the method: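 HepaRG, 48 h exposure, 8-pt half-log series from 100 uM, 0.5% DMSO vehicle, duplicates. Readout: TaqMan qRT-PCR mRNA, housekeeping-normalized (ACTB/GAPDH/POLR2A). Bidirectional curve fit vs DMSO baseline.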

Read-out in assay [11]: Insulin-like growth factor-binding protein 1 (IGFBP1), IGFBP1 (gene 3484)
In words: LTEA_HepaRG_IGFBP1: Life Technologies and Expression Analysis (LTEA) Assay for Insulin-like growth factor-binding protein 1 (IGFBP1) using HepaRG (AID 2283508). In outline:
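qRT-PCR mRNA read-out (TaqMan, Fluidigm array), normalised to three housekeeping genes; HepaRG cells, 48 h exposure, 8-pt half-log series from 100 uM, 0.5% DMSO vehicle; bidirectional curve fit vs DMSO baseline.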

Read-out in assay [12]: Interleukin 6 Receptor (IL6R), IL6R (gene 3570)
As to the kind of experiment: LTEA_HepaRG_IL6R: Life Technologies and Expression Analysis (LTEA) Assay for Interleukin 6 Receptor (IL6R) using HepaRG (AID 2283510).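 Note: differentiated human HepaRG liver cells in serum-free induction medium.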 In outline: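 HepaRG, 48 h exposure, 8-pt half-log series, top 100 uM, 0.5% DMSO vehicle, duplicates. Read-out: TaqMan qRT-PCR of IL6R transcript, housekeeping-gene normalized. Gain or loss fitted relative to DMSO baseline.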

Read-out in assay [13]: Potassium channel subfamily K member 1 (KCNK1), KCNK1 (gene 3775)
In words: LTEA_HepaRG_KCNK1: Life Technologies and Expression Analysis (LTEA) Assay for Potassium channel subfamily K member 1 (KCNK1) using HepaRG (AID 2283511). The gist of the method: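 HepaRG, 48 h exposure, 8-pt half-log series top 100 uM, 0.5% DMSO vehicle, duplicates. Readout: KCNK1 transcript by qRT-PCR (Fluidigm array), housekeeping-normalized; bidirectional curve fit relative to DMSO baseline.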

Read-out in assay [14]: Keratin 19 (KRT19), KRT19 (gene 3880)
As to the kind of experiment: LTEA_HepaRG_KRT19: Life Technologies and Expression Analysis (LTEA) Assay for Keratin 19 (KRT19) using HepaRG (AID 2283512). In outline: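 HepaRG, 48 h chemical exposure, 8-pt half-log CRC from 100 uM, 0.5% DMSO vehicle, duplicates. Readout: TaqMan qRT-PCR of KRT19 mRNA, housekeeping-normalized (ACTB/GAPDH/POLR2A). Bidirectional fit vs DMSO baseline.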

Read-out in assay [15]: Lipase C (LIPC), LIPC (gene 3990)
In words: LTEA_HepaRG_LIPC: Life Technologies and Expression Analysis (LTEA) Assay for Lipase C (LIPC) using HepaRG (AID 2283514). In outline:
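HepaRG, 48 h exposure, 8-pt half-log series from 100 uM in 0.5% DMSO, duplicates. Readout: LIPC mRNA by Fluidigm qRT-PCR, housekeeping-normalized (ACTB/GAPDH/POLR2A). Gain or loss fitted bidirectionally against DMSO baseline.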

Read-out in assay [16]: Lipoprotein lipase (LPL), LPL (gene 4023)
In words: LTEA_HepaRG_LPL: Life Technologies and Expression Analysis (LTEA) Assay for Lipoprotein lipase (LPL) using HepaRG (AID 2283515). The gist of the method:
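HepaRG, 48 h exposure, 8-pt half-log dilutions from 100 uM, 0.5% DMSO vehicle, duplicates; qRT-PCR (Fluidigm array) of LPL mRNA vs housekeeping genes; bidirectional curve fit relative to DMSO baseline.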

Read-out in assay [17]: MicroRNA 122 (MIR122), gene 406906
As to the kind of experiment: LTEA_HepaRG_MIR122: Life Technologies and Expression Analysis (LTEA) Assay for MicroRNA 122 (MIR122) using HepaRG (AID 2283516). Note: the transcript read is the microRNA miR-122. The gist of the method:
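qRT-PCR read-out (TaqMan, Fluidigm array), normalized to three housekeeping genes; HepaRG cells dosed 48 h at 8 concentrations up to 100 uM in 0.5% DMSO, duplicate; gain or loss fitted against DMSO baseline.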

Read-out in assay [18]: matrix metalloproteinase-10 (MMP10), MMP10 (gene 4319)
In words: LTEA_HepaRG_MMP10: Life Technologies and Expression Analysis (LTEA) Assay for matrix metalloproteinase-10 (MMP10) using HepaRG (AID 2283517). In outline:
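Transcript levels come from Fluidigm qRT-PCR normalized to three housekeeping genes, with curves fitted bidirectionally against 0.5% DMSO. Human HepaRG cells were dosed for 48 hours at concentrations up to 100 uM.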

Read-out in a further assay: MYC, MYC (gene 4609)
In words: LTEA_HepaRG_MYC: Life Technologies and Expression Analysis (LTEA) Assay for MYC using HepaRG (AID 2283518). In outline:
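qRT-PCR read-out of MYC transcript (Fluidigm TaqMan, housekeeping-normalized) after 48 h chemical exposure of HepaRG cells; eight concentrations, top 100 uM, half-log steps. Bidirectional curve fitting against 0.5% DMSO vehicle baseline.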

Hypoxia-inducible factor 1-alpha (Homo sapiens), sequence (Q16665 whole entry, looked up): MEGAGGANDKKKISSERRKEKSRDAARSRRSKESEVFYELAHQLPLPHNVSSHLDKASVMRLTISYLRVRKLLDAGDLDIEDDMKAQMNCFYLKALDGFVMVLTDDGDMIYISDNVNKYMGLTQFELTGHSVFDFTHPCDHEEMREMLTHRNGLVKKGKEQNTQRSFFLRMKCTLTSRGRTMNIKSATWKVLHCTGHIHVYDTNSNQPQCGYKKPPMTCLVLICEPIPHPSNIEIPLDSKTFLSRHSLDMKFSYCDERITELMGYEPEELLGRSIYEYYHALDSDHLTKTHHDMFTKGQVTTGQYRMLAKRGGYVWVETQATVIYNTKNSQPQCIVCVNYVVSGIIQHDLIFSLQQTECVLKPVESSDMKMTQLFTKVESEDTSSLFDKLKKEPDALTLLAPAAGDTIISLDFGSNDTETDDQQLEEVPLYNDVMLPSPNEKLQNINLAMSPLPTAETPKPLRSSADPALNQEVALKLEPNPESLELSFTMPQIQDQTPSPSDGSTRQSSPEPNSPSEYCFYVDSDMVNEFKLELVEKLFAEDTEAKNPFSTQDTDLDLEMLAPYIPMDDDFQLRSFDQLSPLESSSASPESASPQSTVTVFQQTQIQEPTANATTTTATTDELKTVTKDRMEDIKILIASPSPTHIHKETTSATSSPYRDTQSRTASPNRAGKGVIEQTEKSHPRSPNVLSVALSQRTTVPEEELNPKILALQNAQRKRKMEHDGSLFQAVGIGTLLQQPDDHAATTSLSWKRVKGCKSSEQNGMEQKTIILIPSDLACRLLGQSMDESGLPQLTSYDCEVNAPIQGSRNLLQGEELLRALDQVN

What is called AC50 is the concentration giving half of the maximal activity seen. On to `O=C(Nc1ccc2[nH]ccc2c1)c1cc2cc(F)ccc2n1Cc1cccc(F)c1`, for which the AC50 in assay [1] is 22.3 µM (active); in [2] it was 30.7 µM (active); in assay [3] it was 31.2 µM (active); in assay [5], 27.8 µM (active); in assay [6] it was 90.7 µM (active); in [7], 84.5 µM (active). Moreover, the AC50 in [8] is 30.2 µM (active); in [9], 33.1 µM (active); in assay [10], 12.6 µM (active); in assay [11], 27.2 µM (active); in [12], 89.5 µM (active); in [14] it was 50 µM (active). Also, the half-maximal activity concentration (AC50) in [15] is 59.7 µM (active); in assay [16] it was 19.9 µM (active); in [17] it was 24.9 µM (active); in assay [18] it was 29 µM (active); in the assay with MYC, MYC (gene 4609), 15.7 µM (active). The call (in assay [4]; with HGF (gene 3082); in assay [13]) was inactive.

`CCN1CCC2(CC1)COc1cc3c(cc12)N(C(=O)c1ccc(-c2ccc(-c4nnc(C)o4)cc2C)cc1)CC3`: the result (in assay [1]; in assay [2]; in the assay with HGF (gene 3082); in [14]; in assay [15]; in assay [17]) was inactive. In addition, the compound was classed as inactive with MYC, MYC (gene 4609). The AC50 was 75.2 µM (active) in assay [3]; 74 µM (active) in [4]; 26.8 µM (active) in assay [5]; 16.6 µM (active) in assay [6]; 27.7 µM (active) in [7]; 22.8 µM (active) in assay [8]. Moreover, the concentration at half-maximal activity (AC50) in assay [9] is 14.5 µM (active); in assay [10], 11.1 µM (active); in assay [11], 13.4 µM (active); in assay [12], 31.8 µM (active); in assay [13], 29.3 µM (active); in [16], 32.7 µM (active). Further, the AC50 in [18] is 76.1 µM (active).

For the origin of these results see PubChem BioAssay (EPA / NIEHS).
